In all, about 33,000 sequences were measured (“E-score (-0.5 to 0.5)”: median about -0.011, highest 2% from about 0.28 on). What follows is part of a selection rich in the highest values, with near analogues and random picks from the rest.

The target in the assay is T1, Gcr1 (UniProt P07261).
T1 sequence: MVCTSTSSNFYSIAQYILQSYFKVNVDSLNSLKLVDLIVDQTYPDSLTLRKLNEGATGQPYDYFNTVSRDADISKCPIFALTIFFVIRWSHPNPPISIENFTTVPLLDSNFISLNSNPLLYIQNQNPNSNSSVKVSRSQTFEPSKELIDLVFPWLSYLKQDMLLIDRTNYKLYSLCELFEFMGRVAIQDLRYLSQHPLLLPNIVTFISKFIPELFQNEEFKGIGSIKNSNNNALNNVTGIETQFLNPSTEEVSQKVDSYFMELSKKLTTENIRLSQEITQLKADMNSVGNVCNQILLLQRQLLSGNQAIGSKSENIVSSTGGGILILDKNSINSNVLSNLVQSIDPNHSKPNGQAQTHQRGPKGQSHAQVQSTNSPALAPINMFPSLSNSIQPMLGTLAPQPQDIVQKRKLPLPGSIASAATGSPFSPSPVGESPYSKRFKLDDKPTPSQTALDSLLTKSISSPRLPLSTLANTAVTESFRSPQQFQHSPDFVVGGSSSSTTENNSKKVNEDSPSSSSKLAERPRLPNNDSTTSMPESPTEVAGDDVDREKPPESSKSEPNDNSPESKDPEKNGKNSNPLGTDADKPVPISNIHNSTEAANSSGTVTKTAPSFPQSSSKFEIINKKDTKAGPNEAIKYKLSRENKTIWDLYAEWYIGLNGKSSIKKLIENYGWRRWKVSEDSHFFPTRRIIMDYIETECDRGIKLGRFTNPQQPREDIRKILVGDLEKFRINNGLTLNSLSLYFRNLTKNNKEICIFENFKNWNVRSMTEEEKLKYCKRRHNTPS
As to the kind of experiment: PBM E-score (8-mer binding enrichment) (E-score (-0.5 to 0.5)); higher = stronger / more preferred TF binding. To be noted: protein concentration: 100 nM; construct: GST-full length. Here is the method: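 Universal 'all 10-mer' protein binding microarrays (Agilent AMADID 015681) probed with GST-tagged S. cerevisiae TFs (full-length or DBD) made by in vitro transcription/translation (PURExpress), about 100-200 nM. Bound TF was detected with fluorescent anti-GST. Each ungapped 8-mer (which stands for itself and its reverse complement) is scored by the PBM enrichment score (E-score), a modified Wilcoxon-Mann-Whitney statistic from -0.5 to +0.5, computed with the Universal PBM Analysis Suite. Scale: above 0.35 generally sequence-specific binding.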
CTCCACTA: the “PBM E-score” value is 0.215.

With AGGGAGCA, the “PBM E-score” value was found to be -0.171.

Take AAATTTGG: the “PBM E-score” value was determined as 0.301.

Consider GTCCAAGA, for which the “PBM E-score” value amounted to 0.149.

Consider AGCATCCG, for which the “PBM E-score” value was 0.372.

As to CAGCCATA, the “PBM E-score” value amounted to 0.022.

As for ATTAGTGG, the “PBM E-score” value was 0.388.

For ACTTTCAC, the “PBM E-score” value amounted to 0.0906.

On to ATCCTGAA, for which the “PBM E-score” value is 0.31.

As for GGTCGAGA, the “PBM E-score” value came to -0.0372.

Take GCAGTGGA: the “PBM E-score” value was found to be 0.11.

As to ATGAAATG, the “PBM E-score” value worked out at 0.104.

On to CTGGATCA, for which the “PBM E-score” value is -0.0687.

As to AACAGGAG, the “PBM E-score” value amounted to -0.0445.

As for AAGTCTCG, the “PBM E-score” value was -0.336.

Consider CAACGCCC, for which the “PBM E-score” value was 0.0625.

In the case of CCAGCGTC, the “PBM E-score” value amounted to 0.314.

Turning to CTTTGGAA, the “PBM E-score” value was 0.282.

For the sequence ACAGCTTG, the “PBM E-score” value was found to be -0.199.

As for CACTAACG, the “PBM E-score” value was 0.00491.

With CTAGCTTC, the “PBM E-score” value was 0.316.

As for AACTTCGT, the “PBM E-score” value is 0.173.

With CATCTTGG, the “PBM E-score” value was -0.102.

Turning to CGAGCTTC, the “PBM E-score” value was found to be 0.371.

As to ATAGCCAG, the “PBM E-score” value was found to be 0.0137.

As for TAATGGCA, the “PBM E-score” value stood at 0.295.

For CCTTCTAA, the “PBM E-score” value was determined as -0.0438.

In the case of TATAGGAA, the “PBM E-score” value worked out at 0.318.

Take CCGCCCGC: the “PBM E-score” value was -0.0787.

With AAGACTCC, the “PBM E-score” value is 0.0934.

As for ATTCCGGA, the “PBM E-score” value is 0.197.

Consider TAGAAACA, for which the “PBM E-score” value is 0.112.

Regarding ATGGCACC, the “PBM E-score” value is 0.201.

With AATACAGT, the “PBM E-score” value is -0.0143.

As for ATACAGGA, the “PBM E-score” value amounted to 0.308.

Regarding GCTGCCTA, the “PBM E-score” value is 0.305.

CCATTGGC: the “PBM E-score” value worked out at 0.0633.

As for AGGCACTG, the “PBM E-score” value was determined as -0.0493.

As for CCTATTGC, the “PBM E-score” value amounted to -0.0151.

Turning to CGGGTTAC, the “PBM E-score” value was -0.0158.

CCTTCTCA: the “PBM E-score” value was -0.156.

Turning to ATAGGATC, the “PBM E-score” value turned out to be 0.158.

On to CGGGTGCA, for which the “PBM E-score” value came to 0.0724.

As to TACCAGCA, the “PBM E-score” value is 0.0312.

On to CAGCTGGG, for which the “PBM E-score” value is -0.0114.

In the case of GGGCACGA, the “PBM E-score” value was found to be 0.0341.

CTAGGGTC: the “PBM E-score” value is 0.00957.

Take ATCGAGGC: the “PBM E-score” value is -0.0857.

For CCAGAAAA, the “PBM E-score” value is 0.335.

As for CGACGCCC, the “PBM E-score” value amounted to 0.287.

In the case of AGATTTCG, the “PBM E-score” value worked out at 0.113.

Turning to TAGAACCA, the “PBM E-score” value came to 0.0906.

As to CCCACTAA, the “PBM E-score” value is 0.241.

Take CCGGCAAC: the “PBM E-score” value stood at 0.318.

With GAGGAAAC, the “PBM E-score” value is -0.104.

As to AAGAAGCA, the “PBM E-score” value was determined as 0.165.

Regarding TCCAAACA, the “PBM E-score” value was determined as 0.135.

On to AAGGTGCC, for which the “PBM E-score” value was 0.144.

As to GCTTCCCA, the “PBM E-score” value stood at 0.386.

For the sequence GACGCCCA, the “PBM E-score” value amounted to 0.427.

Turning to TGAAACCA, the “PBM E-score” value was 0.106.

On to GGTCGATA, for which the “PBM E-score” value stood at -0.135.

Consider AGTTTAAT, for which the “PBM E-score” value is 0.0173.

For the sequence ATCTTCGC, the “PBM E-score” value is -0.0394.

For the sequence ATCCAAAG, the “PBM E-score” value was 0.189.

Consider AAGAACCT, for which the “PBM E-score” value worked out at 0.2.

Turning to AATGCTAA, the “PBM E-score” value turned out to be 0.206.

As to CGGAACGA, the “PBM E-score” value is 0.0962.

As to GAGGATAC, the “PBM E-score” value is -0.00197.

Turning to ACCAATAA, the “PBM E-score” value was 0.0976.

Turning to CGCGCATC, the “PBM E-score” value is 0.252.

On to AGCAGCAT, for which the “PBM E-score” value was -0.00516.

As to ATGGGCCA, the “PBM E-score” value was found to be -0.112.

For GGCGTCAA, the “PBM E-score” value is -0.0289.

As for CGGGAAGA, the “PBM E-score” value is 0.0397.

As to GCTACCAA, the “PBM E-score” value is 0.179.

As to GAACTGGA, the “PBM E-score” value turned out to be 0.303.

Take CGTTCCTA: the “PBM E-score” value was 0.15.

Regarding AAGGAACT, the “PBM E-score” value was 0.0335.

ATATGCAT: the “PBM E-score” value was -0.0625.

Consider CACGCAGA, for which the “PBM E-score” value was found to be -0.137.

As to AAGGTGTC, the “PBM E-score” value turned out to be 0.0915.

As for CTCCAAGA, the “PBM E-score” value worked out at 0.0262.

Regarding CCTTCCCA, the “PBM E-score” value was found to be 0.122.

With CGGCACCG, the “PBM E-score” value was 0.143.

Regarding AGGCAGCC, the “PBM E-score” value is 0.382.

Consider CCTTGGCC, for which the “PBM E-score” value came out at -0.327.

As to CTGCACAG, the “PBM E-score” value amounted to -0.0453.

Take ACCGCGGC: the “PBM E-score” value was 0.143.

Regarding AAATTTGC, the “PBM E-score” value was 0.109.

In the case of CGCATCGC, the “PBM E-score” value came out at -0.0699.

Take AACTTCCT: the “PBM E-score” value was determined as 0.376.

Turning to CGCGCCGA, the “PBM E-score” value is 0.0709.

For CTGCTGCC, the “PBM E-score” value is -0.0289.

For the origin of these results see the supplement of paper PMC3334620.
